# In the supplement of paper PMC8728848:
# The full list was thinned out, with the strongest signals kept by preference.
# Assays:
# Assay in all cases: glycan array binding signal (z-score within array); higher = stronger binding
# Conditions in all cases: glycan notation: IUPAC condensed, linker removed
# [1] = molecular target: Fuc(a1-2)Gal(b1-4)Glc
# Method in brief: (§1)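 Glycan array data were curated from 3228 arrays in the Consortium for Functional Glycomics database and kept only where the protein sequence was available. Glycan names were converted to IUPAC-condensed notation, and columns mapping to the same glycan were averaged. The binding signal is a within-array Z-score, averaged across arrays of the same protein sequence at different concentrations or buffers and across linkers. Negative Z-scores can be read as non-binding.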
# [2] = molecular target: Fuc(a1-2)Gal(b1-4)GlcNAc(b1-3)Gal(b1-4)GlcNAc(b1-3)Gal(b1-4)GlcNAc
# Method in brief: as §1
# [3] = molecular target: Fuc(a1-2)[Gal(a1-3)]Gal(b1-4)GlcNAc
# Method in brief: as §1
# [4] = molecular target: Fuc(a1-3)[Gal(b1-4)]GlcNAc(b1-2)Man(a1-6)[Gal(b1-4)GlcNAc(b1-2)Man(a1-3)]Man(b1-4)GlcNAc(b1-4)GlcNAc
# Method in brief: as §1
# [5] = molecular target: Fuc(a1-3)[Gal(b1-4)]GlcNAc(b1-4)Gal(b1-4)[Fuc(a1-3)]GlcNAc
# Method in brief: as §1
# [6] = molecular target: Gal(a1-3)GalNAc
# Method in brief: as §1
# [7] = molecular target: Gal(b1-3)[Fuc(a1-4)]GlcNAc
# Method in brief: as §1
# [8] = molecular target: Gal(b1-4)GalNAc(a1-3)[Fuc(a1-2)]Gal(b1-4)GlcNAc
# Method in brief: as §1
# [9] = molecular target: Gal(b1-4)GlcNAc
# Method in brief: as §1
# [10] = molecular target: Gal(b1-4)GlcNAc(b1-2)Man(a1-3)[Gal(b1-4)GlcNAc(b1-2)Man(a1-6)]Man(b1-4)GlcNAc(b1-4)GlcNAc
# Method in brief: as §1
# [11] = molecular target: Gal(b1-4)GlcNAc(b1-3)Gal(b1-3)GlcNAc
# Method in brief: as §1
# [12] = molecular target: Glc(a1-6)Glc(a1-6)Glc
# Method in brief: as §1
# [13] = molecular target: GlcA(b1-6)Gal
# Method in brief: as §1
# [14] = molecular target: GlcNAc(b1-2)Gal(b1-3)GalNAc
# Method in brief: as §1
# [15] = molecular target: Man(a1-3)[Man(a1-6)]Man(b1-4)GlcNAc(b1-4)GlcNAc
# Method in brief: as §1
# [16] = molecular target: Man(a1-6)Man
# Method in brief: as §1
# [17] = molecular target: Neu5Ac(a2-3)Gal(b1-3)[Fuc(a1-4)]GlcNAc
# Method in brief: as §1
# [18] = molecular target: Neu5Ac(a2-3)Gal(b1-4)GlcNAc(b1-2)Man(a1-3)[GlcNAc(b1-2)Man(b1-4)GlcNAc(b1-2)Man(a1-6)]Man(b1-4)GlcNAc(b1-4)GlcNAc
# Method in brief: as §1
# [19] = molecular target: Neu5Ac(a2-3)Gal(b1-4)GlcNAc(b1-2)Man(a1-3)[Neu5Ac(a2-6)Gal(b1-4)GlcNAc(b1-2)Man(a1-6)]Man(b1-4)GlcNAc(b1-4)GlcNAc
# Method in brief: as §1
# [20] = molecular target: Neu5Ac(a2-6)Gal(b1-4)GlcNAc
# Method in brief: as §1
# [21] = molecular target: Neu5Ac(b2-6)GalNAc
# Method in brief: as §1
# [22] = molecular target: Neu5Gc(a2-3)Gal(b1-3)[Fuc(a1-4)]GlcNAc
# Method in brief: as §1
# [23] = molecular target: Neu5Gc(a2-3)Gal(b1-4)[Fuc(a1-3)]GlcNAc
# Method in brief: as §1
# [24] = molecular target: Neu5Gc(a2-6)Gal(b1-4)GlcNAc
# Method in brief: as §1
binder,measurement,setting,value
"Codakine (Codakia orbicularis), Q3KVL7_9BIVA (protein) MKILVAVFLVLVVVGTAAAGCPDGWTQFLDLCYIYQSAKASWASAQSSCQALGGILAEPDTACENEVLIHMCRENGDAGSFGPWLGGQKVGGAWQWSSSGAAFDYLRWGPNEPNNSGGNEDCLHYNWLSWNDLRCHYQASYLCQRAAE",glycan array binding signal (z-score),[1],-0.26
same,glycan array binding signal (z-score),[2],-0.235
same,glycan array binding signal (z-score),[3],-0.342
same,glycan array binding signal (z-score),[4],6.48
same,glycan array binding signal (z-score),[5],-0.321
same,glycan array binding signal (z-score),[6],-0.298
same,glycan array binding signal (z-score),[7],-0.203
same,glycan array binding signal (z-score),[8],-0.419
same,glycan array binding signal (z-score),[9],-0.3
same,glycan array binding signal (z-score),[10],4.02
same,glycan array binding signal (z-score),[11],-0.239
same,glycan array binding signal (z-score),[12],-0.317
same,glycan array binding signal (z-score),[13],-0.302
same,glycan array binding signal (z-score),[14],-0.276
same,glycan array binding signal (z-score),[15],4.3
same,glycan array binding signal (z-score),[16],0.449
same,glycan array binding signal (z-score),[17],-0.34
same,glycan array binding signal (z-score),[18],4.82
same,glycan array binding signal (z-score),[19],4.57
same,glycan array binding signal (z-score),[20],-0.224
same,glycan array binding signal (z-score),[21],-0.238
same,glycan array binding signal (z-score),[22],-0.265
same,glycan array binding signal (z-score),[23],-0.234
same,glycan array binding signal (z-score),[24],-0.289
